# High-throughput results deposited in PubChem by National Center for Advancing Translational Sciences (NCATS).
# HEK293 cAMP ctrl: qHTS Assay for Agonists of the Thyroid Stimulating Hormone Receptor: Activators of Intracellular cAMP Concentrations in Parental HEK 293; parental HEK293 CNG cAMP sensor, membrane potential fluorescence; Potency, µM (doses to about 57.1 µM), for inactives: at the top dose activation, most hits filed as activators; 73,000 compounds, 2.5% hits; AID 938, 2007; further: % of control where 0% means no effect; nearly all actives have a fitted effect of over 55% in size
#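 Parental HEK 293 cells stably expressing a modified CNG channel (no TSHR) report cAMP rise as membrane depolarization. Membrane potential dye with 100 uM RO 20-1724 was loaded for 60 min at room temperature, then compound added for 30 min; fluorescence read at 590 nm.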
# CRE Fsk mod: Cell signaling CRE-BLA (Fsk stim). CHO CRE-bla reporter (cAMP response element driving beta-lactamase), forskolin EC10, beta-lactamase ratio. Potency, µM (doses to about 38.2 µM), for the others: at the top dose activity change, negative = inhibition, actives largely listed as activators. 71,000 compounds, 2.5% hits. AID 662, 2007; active means well fitted activation curve with a large enough effect in the signal ratio, with a control signal flat, not every such curve was filed as active; inconclusive means small, poorly fitted or top-dose-only effect, or effect the other way, or a change in a side signal; the % refers to the signal ratio; further: % of control where 0% means no effect
#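 Modulation of forskolin signalling: compounds in titration series added with EC10 NKH 477 to CHO cells carrying a CRE-driven beta-lactamase reporter, 3 h, 37C. CCF4 FRET ratio (460/530 nm, ex 405 nm) gives %activity and AC50.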
# TSHR agonist: qHTS Assay for Agonists of the Thyroid Stimulating Hormone Receptor | 73,000 compounds, 0.48% hits | HEK293-CNG-TSHR cells (CNG channel as cAMP sensor), membrane potential dye, cAMP | AID 926, 2007 | Potency, µM (doses to about 57.1 µM), for the others: top-dose activation, most hits filed as activators; active means well fitted activation curve with a large enough effect in the main read-out, with a control signal flat, not every such curve was filed as active; inconclusive means small, poorly fitted or top-dose-only effect, or a change in a side signal; inactive means no such curve, though single readings can be large or run the other way; % of control where 0% means no effect;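 further: the control signal comes from parental cells without the receptor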
# Target sequence (P16473 whole entry, looked up): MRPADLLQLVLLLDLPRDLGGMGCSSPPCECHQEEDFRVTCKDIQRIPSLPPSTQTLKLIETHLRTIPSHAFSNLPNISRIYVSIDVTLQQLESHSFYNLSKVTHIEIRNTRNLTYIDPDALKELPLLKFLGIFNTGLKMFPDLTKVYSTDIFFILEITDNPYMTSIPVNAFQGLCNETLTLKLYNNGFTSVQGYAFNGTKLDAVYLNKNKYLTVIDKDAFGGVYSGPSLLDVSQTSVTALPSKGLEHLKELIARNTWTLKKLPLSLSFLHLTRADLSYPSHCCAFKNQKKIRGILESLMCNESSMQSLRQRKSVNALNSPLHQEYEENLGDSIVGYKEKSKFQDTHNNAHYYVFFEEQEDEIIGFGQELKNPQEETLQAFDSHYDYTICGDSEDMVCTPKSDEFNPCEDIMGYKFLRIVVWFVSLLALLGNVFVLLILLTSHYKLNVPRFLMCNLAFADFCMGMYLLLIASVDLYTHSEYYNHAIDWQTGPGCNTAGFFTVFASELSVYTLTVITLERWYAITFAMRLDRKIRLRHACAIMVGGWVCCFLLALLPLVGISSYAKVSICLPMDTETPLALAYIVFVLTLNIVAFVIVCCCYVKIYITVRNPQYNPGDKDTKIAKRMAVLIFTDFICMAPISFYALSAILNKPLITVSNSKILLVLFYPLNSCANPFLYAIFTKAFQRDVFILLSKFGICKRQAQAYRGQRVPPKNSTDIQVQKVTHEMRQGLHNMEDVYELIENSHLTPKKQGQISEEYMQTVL
#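 HEK 293 cells stably expressing TSHR and a modified CNG channel, with CNG-only parental cells as counterscreen, were preloaded 60 min at room temperature with membrane potential dye containing 100 uM RO 20-1724. Compound exposure was 30 min, and depolarization was read as fluorescence at 590 nm.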
# IkB sig inh: IkB Signaling; 110,000 compounds, 0.04% hits; Potency, µM (series often up to 57.1 µM), for the others: at the highest dose IkBa stabilization activation; ABC-DLBCL IkBa-CBG/CBR dual luciferase ratio, 4 h; response scale: scaled: untreated 0%, proteasome inhibitor 100%; active means well fitted curve in the direction sought with a large enough effect in the signal ratio, not every such curve was filed as active; inconclusive means small, poorly fitted or top-dose-only effect, or a change in a side signal; the % refers to the signal ratio;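 further: the direction sought is a rising ratio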
#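 In this assay, an IκBα–CBG68 fusion accumulates when IKK-driven degradation is blocked; native CBR normalizes for cell number. OCI-Ly3 cells were treated 4 h with compound and doxycycline, then green and red light read after Chroma-Glo addition.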
# ERK AVP inh: qHTS Assay for Inhibitors of the ERK Signaling Pathway using a Homogeneous Screening Assay | Potency, µM (titrated, usually from 57.5 µM), without a hit: at the highest dose activity, negative = inhibition, actives largely listed as inhibitors | 72,000 compounds, 0.99% hits | HEK293-V1b, vasopressin-stimulated pERK AlphaScreen; further: on the % scale 0 is the no-effect control and ±100 the full control effect; nearly all actives have a fitted effect of over 55% in size
#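 HEK293 cells stably expressing V1b receptor, seeded overnight in 1% FBS, were treated with compounds for 30 min at 37C, then stimulated 5 min with 25 nM vasopressin; phospho-ERK read by AlphaScreen SureFire after lysis.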
# * marks the source's active call; other numbers are inactive results; ? = inconclusive; . = no result shown; [ ] = another dose, or the depositor's remark. Rows were chosen to be rich in hits. Some 3.6% of all compounds tested hit in one or more screens of this group. Unless noted, the call rests on the fitted dose curve; in most records, active means well fitted curve in the direction sought with a large enough effect; inconclusive means small, poorly fitted or top-dose-only effect, or another doubt; inactive means no such curve, though single readings can be large; an effect the other way counts as inactive or inconclusive. Potency means the concentration at half of the fitted maximal effect.
SMILES,HEK293 cAMP ctrl,CRE Fsk mod,TSHR agonist,IkB sig inh,ERK AVP inh
Cc1cnc(NC(=O)c2ccc(-c3nc4ccccc4s3)o2)s1,12%,?,14%,?,20µM*
Cc1ccc(-n2c(SCC(=O)Nc3cccc(Cl)c3)nc3n[nH]c(C)c3c2=N)cc1,.,.,.,-1%,.
O=C(O)CCCCCC[C@@H]1C(=O)NC(=O)N1CC[C@@H](O)C1CCCCC1,2µM*,?,?,11%,.
CN(C)S(=O)(=O)c1ccc(Nc2ccc(O)c3c2C(=O)c2c([N+](=O)[O-])ccc(O)c2C3=O)cc1,-46%[11.4 µM],14%[7.6 µM],?,4%[11.4 µM],18%[11.5 µM]
Cc1ccc(S(=O)(=O)c2c(N)n(CCN3CCOCC3)c3nc4ccccc4nc23)cc1C,-6%,5%,0%,0%,-26%
COc1cccc(CC(=O)Nn2c(C)nc3ccccc3c2=O)c1,17%,-6%,2%,0%,4%
CC(C)COC(=O)n1c(SCC(=O)N(C)C)nc2ccccc21,?,13µM*,?,?,-18%
CSc1ccc(C2C(C#N)=C(N)Oc3c2ccc(=O)c2c(C)oc(C)c32)cc1 (stereo unspecified),0%,-16%,6%[11.4 µM],?,?
C=CCn1c(-c2ccccc2)nc2nc3ccccc3nc21,27%,2µM*,3%,-4%,-22%
COc1c2c(nc3ccccc13)O[C@H]([C@@](C)(O)CO)C2,1%[25.6 µM],9%[17.1 µM],2%[25.6 µM],0%[25.6 µM],2%[25.7 µM]
CN(C)c1ccc(C2(c3ccc(N(C)C)cc3)OC(=O)c3cc(N(C)C)ccc32)cc1,1%,?,-2%,1%,-21%
CCN1CCN(C(CNC(=O)c2ccc3c(c2)OCO3)c2cccnc2)CC1 (stereo unspecified),-4%,13µM*,-4%,1%,.
CC(=O)NCCn1c(C)cc2ccccc21,11%,?,14%,0%,.
COC(=O)c1ccc(C(NC(=O)OCc2ccccc2)/C(I)=C/[C@@H](C)C(=O)NCc2ccc(C)o2)cc1 (stereo partly specified),14%,?,.,.,-2%
COc1nnc(-c2ccc(C)c(S(=O)(=O)NCCO)c2)c2ccccc12,18%,?,27%,-1%,-7%
Cc1ccc(-c2nnc(SCc3ccccc3F)o2)cc1,?,10%,?,6%,140%
COc1ccc(CNC(=O)NCc2ccc(OC)c(OC)c2)cc1OC,2%,-1%,5%,0%,-3%
COc1ccc(OCCSc2nnnn2C2CCCCC2)cc1,?,24%,?,3%,4%
CCOC(=O)c1cc(-c2ccco2)nc2c1c(C)nn2-c1ccccc1,17%,?,3.2µM*,-2%,-21%
COc1ncc2nc(-c3ccccc3)c(=O)n(CCc3ccccc3)c2n1,26%,13µM*,8%,0%[11.4 µM],-20%
CCCCSc1nc2c(cnn2-c2ccc(Cl)cc2)c(=O)[nH]1,?,?,?,0%,12%
c1ccc(CSCc2cn3ccsc3n2)cc1,?,-2%,?,1%,-3%
CCOC(=O)c1cccc(NC(=O)CSc2nnc(COc3ccccc3)n2CC)c1,24%,-11%,11%,?,?
CCC/C=C(\CCC)C(NC(=O)c1cccs1)c1ccc(C(=O)OC)cc1 (stereo unspecified),13µM*,16%,?,.,29%
Cc1onc(-c2ccccc2Cl)c1C(=O)Nc1cccc2nsnc12,32µM*,?,?,0%,8%
SMILES,HEK293 cAMP ctrl,CRE Fsk mod,TSHR agonist,IkB sig inh,ERK AVP inh
O=C(CCSCc1cnn(-c2ccccc2)c1-n1cccc1)NCc1ccccc1F,.,.,.,5%,.
COc1ccc(OC)c(N/C(=N\c2nc(C)cc(C)n2)NC(=O)c2ccco2)c1,25µM*,16%,?,-1%,-11%
CC(C)C(=O)Nc1ccc2nc(SCC(=O)N3CCOCC3)sc2c1,.,.,.,0%,.
CCOC(=O)c1c(-c2ccc(C)o2)csc1NC(=O)CN1CCN(CC)CC1,22%,27%,2%,3%,-2%
CN(Cc1ccccc1)C(=O)C1CCN(Cc2ccc(F)cc2)CC1,15%,-20%,11%,1%,14%
Cc1cc(NC(=O)c2ccccc2NS(=O)(=O)c2c(C)c(C)cc(C)c2C)no1,32µM*,?,?,2%,10%
COc1ccc(-c2nsc3c(N4CCN(C(=O)c5ccco5)CC4)ncnc23)cc1,?,10%,?,-3%,24%
COc1cc(/C=C/C(=O)CC(=O)/C=C/c2ccc(O)c(OC)c2)ccc1O,-19%,?,?,?,32µM*
Cc1ccc2oc(C(=O)NCc3ccc4c(c3)OCO4)c(C)c2c1,?,?,?,-3%,-4%
Cc1cccc(N(C)C(=O)c2cc3cc4ccc(C)cc4nc3o2)c1,10µM*,?,?,?,-4%
O=C1CSC(c2cn(-c3ccccc3)nc2-c2cccs2)N1CC1CCCO1 (stereo unspecified),10%,?,10µM*,3%,-30%
CCc1ccccc1Nc1nn2c(=O)c3ccc(C(=O)NC(C)C)cc3nc2s1,.,.,.,-2%,.
CCC1=C2CC[C@H]3C(=O)N(C)C(=O)[C@H]3[C@H]2[C@@]2(Cc3ccccc3)C(=NCCOC)OC(=O)N2C1=O,.,.,.,.,-13%
O=C(Nc1cccc(Cl)c1N1CCCC1)c1cc2ccccc2o1,25µM*,?,?,2%,32%
CC(=O)Nc1cccc(NC(=O)CSc2ncc(-c3ccc(Cl)cc3)n2Cc2ccco2)c1,25µM*,?,?,?,14%
CCOC(=O)C1CCCN(Cc2ccc(O)c(OC)c2)C1 (stereo unspecified),-1%[11.4 µM],?,-1%[11.4 µM],1%,-3%
O=C1c2ccccc2-c2ccc(N(Cc3ccc(Br)cc3)Cc3ccc(Br)cc3)cc21,14%[11.4 µM],0%[7.6 µM],4%[11.4 µM],0%[11.4 µM],4µM*
CN1CCc2c(sc(/N=C/c3cccs3)c2C(N)=O)C1,-1%,10µM*,-9%,0%,-3%
c1ccc(CNc2ncnc3ccccc23)cc1,?,?,?,?,25µM*
Cc1cc2ccccc2n1CCNC(=O)COc1ccccc1,-2%,10µM*,-9%,-4%,.
CCOC(=O)c1oc2ccc(Br)cc2c1CSc1nnc(C)s1,32µM*,?,?,1%,12%
COC(=O)[C@@]1(Cc2ccc(OC)cc2)[C@H]2c3cc(C(=O)N4CCCC4)n(Cc4ccc(C)o4)c3C[C@H]2CN1C(=O)c1ccccc1,3.2µM*,3%,?,.,22%
